Molecules are shown by their SMILES. Among all 69,000 compounds or so, about 1,000 (1.4%) showed an effect of 50% or more. This excerpt belongs to a sample that is enriched for strong results.

Results on 49 compounds are retold here after ChEMBL document CHEMBL3988442, “University of Dundee, Small-Polar-MMV Screening Library” (2021).

For this test, the system named is Leishmania donovani. Description: Leishmania intramacrophage assay. It is filed as functional, organism-based. On the set-up: scale not given: in the data most compounds retested in dose-response had high values.

Regarding `COC[C@@]12CC[C@@H](N3CCOCC3)C[C@H]1CCN(c1ncccc1C)C2`, the “Percent Effect” value (30.3 µM, […]) amounted to 25.83%.
As to `COC[C@@]12CC[C@@H](N3CCOCC3)C[C@H]1CCN(c1ncccc1F)C2`, where the note is “30.3 µM, […]”, the “Percent Effect” value is given as 25.63%.
For the compound `COC[C@@]12CC[C@@H](N3CCOCC3)C[C@H]1CCN(c1ncccc1Cl)C2`, the “Percent Effect” value (30 µM, 30.03 µM) is 52.08%.
On to `CC(c1nccs1)N(C)C(=O)c1cc(CN(C)Cc2ccccc2)on1` (centres undefined), for which the “Percent Effect” value (30.3 µM, […]) came to 13.49%.
For `Cc1cnn(CC2CCCN2C(=O)c2cc(Cl)ccc2F)c1` (centres undefined), the “Percent Effect” value (30 µM, 30.03 µM) is on record as -5.128%.
Regarding `CN1CCC(N2Cc3nc(N)ncc3C2=O)CC1`, the “Percent Effect” value (30.3 µM, […]) is listed as 54.63%.
With `CC1CCC(N2Cc3nc(N)ncc3C2=O)CC1` (centres undefined), the “Percent Effect” value (30.3 µM, […]) is -33.84%.
Consider `Nc1ncc2c(n1)CN(C1CCCC1)C2=O`, for which, under “30 µM, 30.03 µM”, the “Percent Effect” value came out at 22.17%.
In the case of `CCC1=NN2C(=N)/C(=C\c3cccn3-c3ccc(Cl)cc3)C(=O)N=C2S1`, the “Percent Effect” value (30.3 µM, […]) is given as -2.316%.
`CCN1C(=O)CC[C@@H]2[C@H]1CCN2S(=O)(=O)Cc1ccc(C)cc1`: the “Percent Effect” value (30.3 µM, […]) came to 17.88%.
Same read-out and setting: then `Cl.Fc1cccc(F)c1Cn1c(C2CCCNC2)cc2cccnc21` (centres undefined), with -15.48%; and `Cl.Fc1cccc(F)c1Cn1c(C2CCNCC2)cc2cccnc21`, with 57.89%; and `Cl.Fc1ccccc1Cn1c(C2CCNCC2)cc2cccnc21`, with 43.21%.
`Cc1nc(Nc2ncccn2)cc(C2CCN(CC(C)C)C2)n1` (centres undefined): the “Percent Effect” value (30.3 µM, […]) was determined as 2.022%.
For `CN1CSC[C@H]1C(=O)N1CCN(Cc2cccc(F)c2)CC1`, the “Percent Effect” value (30.3 µM, […]) was 4.358%.
Regarding `CN(CC1COc2ccccc2O1)C(=O)C1=NN(C)C(=O)CC1` (centres undefined), the “Percent Effect” value (30.3 µM, […]) turned out to be 18.48%.
With `Cc1csc(CN2CC(CO)Oc3ccccc32)n1` (centres undefined), the “Percent Effect” value (30.3 µM, […]) is given as -4.409%.
Turning to `Cc1cc(N(C)CCCn2cccn2)nc(N)n1`, the “Percent Effect” value (30.3 µM, […]) turned out to be 27.03%.
As for `CN(Cc1nnnn1C1CC1)CC1COc2ccccc2O1` (centres undefined), for the setting “30.3 µM, […]”, the “Percent Effect” value was found to be 4.21%.
With `CCN1CC(CN(C)c2cc(C)nc(N)n2)Oc2ccccc21` (centres undefined), the “Percent Effect” value (30.3 µM, […]) amounted to 84.12%.
In the case of `CN(Cc1nc(CC2CC2)no1)CC1COc2ccccc2O1` (centres undefined), under “30.3 µM, […]”, the “Percent Effect” value is -8.353%.
In the case of `COc1ccccc1OCCCN(C)c1cc(C)nc(N)n1`, for the setting “30.3 µM, […]”, the “Percent Effect” value is 16.27%.
On to `Cc1cc(N(C)CC2COc3ccccc3O2)nc(N)n1` (centres undefined), for which, for the setting “30.3 µM, […]”, the “Percent Effect” value was found to be 51.06%.
With `Cc1cc(N(C)CC2COc3ccccc3O2)nc(C)n1` (centres undefined), the “Percent Effect” value (30.3 µM, […]) is reported as 59.02%.
In the case of `COc1ccccc1CNC(=O)N1CCCC(NS(C)(=O)=O)C1` (centres undefined), under “30 µM, 30.03 µM”, the “Percent Effect” value is -10.5%.
Turning to `Br.O=C(O)c1csc(NCCc2ccccc2)n1`, the “Percent Effect” value (30.3 µM, […]) is recorded as -6.16%.
With `CC(C)n1cnnc1CNC(=O)c1cnn(-c2ccccc2)c1`, the “Percent Effect” value (30.3 µM, […]) came out at 5.112%.
Turning to `Cc1cc(NC(=O)CN2CCOC(CN(C)C)C2)n(C)n1` (centres undefined), the “Percent Effect” value (30.3 µM, […]) worked out at 9.756%.
Turning to `Cc1nn(C)c(C)c1NC(=O)CN1CCOC(Cn2cccn2)C1` (centres undefined), the “Percent Effect” value (30.3 µM, […]) was 7.584%.
Still for that read-out and setting: for `Cc1nn(C)c(C)c1NC(=O)CN1CCOC(CN(C)C)C1` (centres undefined) the value was 51.92%; for `CCC[C@@H]1CN(c2cncc(C(=O)N3CCOCC3)n2)C[C@H]1N(C)C`, 5.453%.
Turning to `FC(F)(F)CCc1ccnc(N2CCN(CCc3ccncc3)CC2)n1`, the “Percent Effect” value (30.3 µM, […]) is on record as -20.06%.
In the case of `NC(=O)c1cccc(CCNCc2cnc(-c3cccs3)s2)c1`, the “Percent Effect” value (30.3 µM, […]) is given as 8.667%.
With `Cc1nn(C)c2ncnc(N3CCC(O)(CN4CCCC4)CC3)c12`, the “Percent Effect” value (30.3 µM, […]) amounted to 8.338%.
Consider `CC(=O)c1cn(CCC(=O)N[C@@H](CC(C)C)C(=O)O)c2ccccc12`, for which, under “30.3 µM, […]”, the “Percent Effect” value stood at 32.27%.
Same read-out and setting: then `CC[C@@H](C)[C@H](NC(=O)CCn1cc(C(C)=O)c2ccccc21)C(=O)O`, with 56.09%.
In the case of `CC(=O)c1cn(CCC(=O)N[C@H](C(=O)O)C(C)C)c2ccccc12`, the “Percent Effect” value (30 µM, 30.03 µM) was found to be 8.027%.
With `CCC1=N[C@@]2(CC[C@@H]3CN(CC4CC4)C[C@@H]32)C(=O)N1C.O=C(O)C(F)(F)F`, the “Percent Effect” value (30 µM, 30.03 µM) was 21.68%.
As for `CN1CCCC(N(C)S(=O)(=O)c2cccc3ncccc23)C1` (centres undefined), the “Percent Effect” value (30.3 µM, […]) came to 59.16%.
`Cc1ccc2cccc(S(=O)(=O)N(C)C3CCCN(C)C3)c2n1` (centres undefined): the “Percent Effect” value (30.3 µM, […]) turned out to be 25.11%.
On to `CN(C1CCCN(c2ccccn2)C1)S(C)(=O)=O` (centres undefined), for which the “Percent Effect” value (30.3 µM, […]) is recorded as 25.41%.
Consider `O=C(CNc1cc(-n2cnnn2)ccc1F)NCc1ccccc1`, for which the “Percent Effect” value (30.3 µM, […]) was determined as 43.45%.
In the case of `CCOc1ccccc1CCN1Cc2ncccc2C1=O`, for the setting “30.3 µM, […]”, the “Percent Effect” value is listed as -1.003%.
Take `COc1c(C2CCCN2c2ncnc3sccc23)c(C)nn1C` (centres undefined): under “30.3 µM, […]”, the “Percent Effect” value came out at 26.6%.
For `Cc1nn(C)c(C)c1C1CCCN1c1ncnc2sccc12` (centres undefined), the “Percent Effect” value (30.3 µM, […]) is 33.23%.
As for `Cc1nn(C)c(Cl)c1C1CCCN1c1ncnc2sccc12` (centres undefined), the “Percent Effect” value (30 µM, 30.03 µM) came out at 51.25%.
With `CC(=O)C(Cc1ccccc1)NC(=O)CSc1nccn1C1CC1` (centres undefined), the “Percent Effect” value (30.3 µM, […]) is 7.269%.
Turning to `Cc1noc(C)c1CN1CCN(CC2CC2)c2ncccc2C1.O=C(O)C(F)(F)F.O=C(O)C(F)(F)F`, the “Percent Effect” value (30 µM, 30.03 µM) was determined as 23.02%.
Turning to `Cc1noc(C)c1CN1CCO[C@H]2CN(Cc3ccc(F)cc3)C[C@H]21.O=C(O)C(F)(F)F.O=C(O)C(F)(F)F`, the “Percent Effect” value (30.3 µM, […]) was 23.07%.
